Test results as given in PubChem BioAssay (NCATS).
Results filed as inconclusive are left out. Calls of active or inactive are those of the source. Calls follow the shape of the dose curve; as a rule, active = well fitted cell-killing curve with a large enough effect; inconclusive = small, poorly fitted or top-dose-only effect; inactive = no such curve, though single readings can be large or run the other way.

Assay: qHTS of pediatric cancer cell lines to identify multiple opportunities for drug repurposing: Primary screen for LAN-5 cells (AID 1347100)
Conditions: LAN-5 neuroblastoma viability, CellTiter-Glo luminescence, 48 h; series mostly up to 46 µM
From the text: Drug repurposing or repositioning has been offered as a strategy for drug development in oncology programs. This approach has special potential for childhood cancers and other rare or orphan diseases, where the expected return on new drug development has been a disincentive to pharmaceuticals.
In this project we exploit the poly-pharmacology of drugs to discover new indications via phenotypic screening of a panel of 19 well-characterized cell lines derived from solid tumors seen in children and adolescents. The goal is to identify approved drugs with previously unrecognized anticancer properties that has the potential to reveal new mechanisms and biological processes involved in carcinogenesis or drug resistance. We employed a titration-based paradigm (quantitative high-throughput screening or qHTS), where all compounds were tested at multiple concentrations for their effect on cell viability. Concentration-response curves (CRCs) were derived directly from the primary screen, and both potency and efficacy values were used to identify compounds with robust bioactivity profiles. We screened the NIH Chemical Genomics Center (NCGC) Pharmaceutical Collection (NPC) and Mechanism Interrogation Plate (MIPE) small molecule collections of approved and investigational compounds against these cell lines; and measured metabolically active cells after 48 hours of compound treatment as a proxy for cell viability.
Assay Submitter: Nathalia J. Martinez, National Center for Advancing Translational Sciences, National Institutes of Health, Rockville, MD, USA; email: natalia.martinez@nih.gov
[1] Shen, M et al. Quantitative high-throughput phenotypic screening of pediatric cancer cell lines identifies multiple opportunities for drug repurposing. Oncotarget 2017 Dec 19;9(4):4758-4772. PMID 29435139.
The cells were obtained from University of North Carolina (UNC), Pediatric Preclinical Testing Program (PPT), and Coriell Institute (CI).
qHTS cell viability assay:
Cells were assayed in growth media at a density of 500-1,000 cells/well. Five microliters of cells were dispensed into 1,536-well, white, solid-bottom, TC-treated plates (Greiner Bio One) using a multidrop dispenser and incubated at 37 degrees C, 5% CO2, under a humidified atmosphere for 5 hours. Twenty-three nanoliters of compounds and controls (neutral control DMSO or positive control bortezomib at final concentration of 2.3 µM) were subsequently transferred by Kalypsys pintool. For primary screens, the MIPE collection was tested at 11-point dilutions (final concentrations range from 0.78 nM to 46 µM) and the NPC collection at 8-point dilutions (final concentrations range from 0.59 nM to 46 µM). Compounds tested in follow-up screens were assayed at 11-point dilutions. Cells were incubated for 48 hours, followed by addition of 3 µL of CellTiter-Glo (Promega). After a 15 min incubation at room temperature, samples were analyzed for luminescence intensity using a ViewLux High-throughput CCD imager equipped with clear filters.
Potency is read from the fitted curve at half-maximal effect.

Q: For `CNC(=O)c1ccc(Nc2cc(Nc3ccccc3S(=O)(=O)C(C)C)c3cc[nH]c3n2)nc1`, which Potency is on record?
A: 0.0935 µM (active)

Q: Which Potency does the source give for `CC(=O)SCC(Cc1ccccc1)C(=O)NCC(=O)OCc1ccccc1` (stereo not given) here?
A: 0.296 µM (active)

Q: For `O=S(=O)(O)CCSSCCS(=O)(=O)O`, which Potency is on record?
A: inactive

Q: For `CC(C)NC[C@@H](C(=O)N1CCN(c2ncnc3c2[C@H](C)C[C@H]3O)CC1)c1ccc(Cl)cc1`, which Potency is on record?
A: 2.96 µM (active)

Q: With `CN[C@@H]1C[C@H]2O[C@@](C)([C@H]1OC)n1c3ccccc3c3c4c(c5c6ccccc6n2c5c31)C(=O)N[C@H]4O` as the compound, how does the Potency read?
A: 1.32 µM (active)

Q: For `N#CNC(=NCCCCCCOc1ccc(Cl)cc1)Nc1ccncc1`, which Potency is on record?
A: 0.001 µM (active)

Q: With `C[C@H](CCC(=O)O)[C@H]1CCC2C3C[C@H](O)[C@@H]4C[C@H](O)CC[C@]4(C)C3CC[C@@]21C` (stereo not given in full) as the compound, how does the Potency read?
A: inactive

Q: Which Potency does the source give for `Cc1ccccc1C(=O)Nc1ccc(C(=O)N2CCCC(O)c3cc(Cl)ccc32)c(C)c1` (stereo not given) here?
A: inactive

Q: With `C=C1C[C@@]2(O)O[C@@]3(C[C@H]2C(C)C)[C@H](C)CC[C@H]13` as the compound, how does the Potency read?
A: inactive

Q: Which Potency does the source give for `C=C1CCC2[C@](C)(CO)C(O)CC[C@]2(C)C1CC=C1C(=O)OCC1O` (stereo not given in full) here?
A: inactive

Q: Which Potency does the source give for `O=[N+]([O-])c1cn2c(n1)OC[C@@H](OCc1ccc(OC(F)(F)F)cc1)C2` here?
A: inactive

Q: For `O=C(O)C=Cc1ccc(Cn2ccnc2)cc1`, which Potency is on record?
A: inactive

Q: With `CNC(=O)c1cccc(-c2ccc3c(N4CCOC[C@H]4C)nc(N4CCOC[C@H]4C)nc3n2)c1` as the compound, how does the Potency read?
A: 4.18 µM (active)

Q: Which Potency does the source give for `c1coc(CNc2ncnc3nc[nH]c23)c1` here?
A: inactive

Q: Which Potency does the source give for `Oc1ccc([C@@H]2Oc3ccc(O)cc3[C@@H]3CCC[C@@H]32)cc1` here?
A: 10.5 µM (active)

Q: Which Potency does the source give for `C[C@H](NCc1ccc(OCc2cccc(F)c2)cc1)C(N)=O` here?
A: 7.43 µM (active)

Q: For `C=CC(=O)N1CCc2ccc(-n3c(=O)ccc4cnc5ccc(-c6cnn(C)c6)cc5c43)cc21`, which Potency is on record?
A: 2.35 µM (active)

Q: For `COc1cc(C(=O)NC2CCN(C)CC2)ccc1Nc1ncc2c(n1)N(C1CCCC1)CCC(=O)N2C(C)C`, which Potency is on record?
A: 1.18 µM (active)

Q: For `Cn1c(Nc2ccc(C(F)(F)F)cc2)nc2cc(Oc3ccnc(-c4ncc(C(F)(F)F)[nH]4)c3)ccc21`, which Potency is on record?
A: 10.5 µM (active)

Q: With `N#Cc1c(NC(=O)c2cccc3ccccc23)sc2c1CCCC2` as the compound, how does the Potency read?
A: 0.148 µM (active)

Q: Which Potency does the source give for `COC(=O)C=CC(=O)OC` here?
A: inactive

Q: For `Cn1cnc(=N)c2[nH]cnc21`, which Potency is on record?
A: 0.418 µM (active)

Q: With `C[C@H]1COc2c(N3CCN(C)CC3)c(F)cc3c(=O)c(C(=O)O)cn1c23` as the compound, how does the Potency read?
A: inactive

Q: With `Nc1ccc(C(=O)Nc2cccc(-c3nc(N4CCOCC4)c4oc5ncccc5c4n3)c2)cn1` as the compound, how does the Potency read?
A: 6.62 µM (active)

Q: For `CCNC(=O)c1cc2c(-c3cc(OCCN4CCCC4)c(Cl)cc3Cl)nc(N)nc2s1`, which Potency is on record?
A: 1.48 µM (active)

Q: For `NC(=O)c1ncn([C@@H]2O[C@H](CO)[C@@H](O)[C@@H]2O)c1O`, which Potency is on record?
A: inactive

Q: For `Cc1ccc([N+](=O)[O-])cc1S(=O)(=O)N(C)N=Cc1cnc2ccc(Br)cn12`, which Potency is on record?
A: 0.0083 µM (active)

Q: For `OCCNC1CCCc2c1[nH]c1ccc(-c3ccccc3)cc21` (stereo not given), which Potency is on record?
A: 26.4 µM (active)

Q: For `O=C(Nc1cc2cc[nH]c2cn1)c1ccccc1`, which Potency is on record?
A: 14.8 µM (active)

Q: Which Potency does the source give for `CCCNS(=O)(=O)Nc1ncnc(OCCOc2ncc(Br)cn2)c1-c1ccc(Br)cc1` here?
A: inactive

Q: With `Cc1cnn(C)c1C(=O)Nc1cc(Nc2ccc3c(C=Cc4ccccn4)n[nH]c3c2)ccc1F` as the compound, how does the Potency read?
A: 14.8 µM (active)

Q: With `C[C@]12C=CC(=O)N[C@@H]1CC[C@H]1[C@H]3CC[C@@H](C(=O)Nc4cc(C(F)(F)F)ccc4C(F)(F)F)[C@@]3(C)CC[C@@H]12` as the compound, how does the Potency read?
A: inactive

Q: For `C[C@@H]1C(=O)O[C@H]2CC34[C@H]5C[C@@H](C(C)(C)C)C36[C@H](OC(=O)[C@@H]6O)O[C@@]4(C(=O)O5)[C@]21O` (stereo not given in full), which Potency is on record?
A: 13.2 µM (active)

Q: With `CCOC(=O)N1CCN([N+]([O-])=NOc2ccc([N+](=O)[O-])cc2C#N)CC1` as the compound, how does the Potency read?
A: 4.18 µM (active)

Q: With `CNC(=O)Nc1ccc(-c2nc(N3CC4CCC(C3)O4)c3cnn(C4CCC5(CC4)OCCO5)c3n2)cc1` as the compound, how does the Potency read?
A: 6.62 µM (active)

Q: With `Cc1cnc(NC(=O)Nc2cc(Br)c(C)cc2OC[C@@H]2CNCCO2)cn1` as the compound, how does the Potency read?
A: 1.87 µM (active)

Q: For `O=c1c(O)c(-c2ccc(O)c(O)c2)oc2cc(O)ccc12`, which Potency is on record?
A: 16.6 µM (active)

Q: For `C[C@@H](Cc1cc2c(c(C(N)=O)c1)N(CCCO)CC2)NCCOc1ccccc1OCC(F)(F)F`, which Potency is on record?
A: inactive

Q: For `CS[C@H]1SC[C@@H]2C(=O)N(C)[C@H](C(C)C)C(=O)OC[C@H](NC(=O)c3cnc4ccccc4n3)C(=O)N[C@H](C)C(=O)N(C)[C@@H]1C(=O)N(C)[C@H](C(C)C)C(=O)OC[C@H](NC(=O)c1cnc3ccccc3n1)C(=O)N[C@H](C)C(=O)N2C`, which Potency is on record?
A: inactive

Q: Which Potency does the source give for `C=Cc1c(C)c2cc3nc(cc4[nH]c(cc5nc(cc1[nH]2)C(C)=C5CCC(=O)O)c(CCC(=O)OC)c4C)[C@@]1(C)C3=CC=C(C(=O)OC)[C@H]1C(=O)OC` here?
A: 0.0526 µM (active)
